Bioassay records (PubChem BioAssay)
KB-3-1 cytotox: kills parental KB-3-1 adenocarcinoma cells; KB-3-1 viability, CellTiter-Glo ATP luminescence, 72 h; hit rate 1.4% among 400,000; Potency, µM (doses to about 46.1 µM), actives largely listed as cytotoxic; AID 1347075; further: on the % scale 0 is the no-effect control and ±100 the full control effect; nearly all actives have a fitted effect of over 60% in size
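Parental KB-3-1 viability, qHTS format: 72 h compound exposure, 37 °C; CellTiter-Glo; media-only wells and DMSO plates as controls; concentration-effect fits on corrected data.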
SW480 rereplic: inducers of DNA re-replication in SW480 colon cancer cells; Potency, µM (titrated, usually from 46.1 µM), for inactives: at the highest dose re-replication activation, hits mostly activators; hit rate 1.8% among 340,000; SW480 DNA re-replication, Hoechst DNA content imaging, 48 h; further: % of control where 0% means no effect; nearly all actives have a fitted effect of over 55% in size
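Readout is total intensity of Hoechst-stained nuclei, excited at 405 nm and collected at 500-530 nm. Compound treatment lasted 48 hr at 37 C in 5% CO2 before staining.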
MCF10A rereplic: induces DNA re-replication in MCF 10a normal breast cells | MCF 10A DNA re-replication, Hoechst nuclear intensity, 48 h | Potency, µM (highest dose often 46.1 µM), without a hit: top-dose activity, positive = re-replication, hits mostly activators | hit rate 2.9% among 350,000; further: % of control where 0% means no effect; nearly all actives have a fitted effect of over 50% in size
ELG1 DNA repair: inhibitors of ELG1-dependent DNA repair in HEK293T cells; hit rate 2.3% among 330,000; AID 504467; Potency, µM (doses to about 46.1 µM), without a hit: top-dose activity change, negative = inhibition, usual class: inhibitors; HEK293T ELG1-luciferase reporter, luminescence, 16 h; DNA damage induced by 5-fluorouridine; further: on the % scale 0 is the no-effect control and ±100 the full control effect; nearly all actives have a fitted effect of over 55% in size
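HEK293T cells expressing luciferase-tagged ELG1 (2,000/well) received 5-Fluorouridine plus compound or DMSO for 16 hr at 37 °C. Luciferase was read by ONE-Glo luminescence after 30 min at room temperature.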
KB-V1 cytotox: KB-V1 MDR subline cytotoxicity; Potency, µM (series often up to 46.1 µM), most hits filed as cytotoxic; KB-V1 MDR cells viability, CellTiter-Glo, 72 h; hit rate 3.4% among 400,000; further: on the % scale 0 is the no-effect control and ±100 the full control effect; nearly all actives have a fitted effect of over 60% in size
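qHTS viability screen in drug-selected KB-V1 MDR cells: 72 h compound treatment at 37 degrees C, ATP luminescence end point.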
Numbers without * were called inactive; i = inactive; ? = inconclusive; . = no result shown. An excerpt weighted towards active compounds, which were near 8.2% of everything screened. The call rests on the fitted dose curve; in most records, active means well fitted curve in the direction sought with a large enough effect; inconclusive means small, poorly fitted or top-dose-only effect, or another doubt; inactive means no such curve, though single readings can be large; an effect the other way counts as inactive or inconclusive. Potency means the concentration at half of the fitted maximal effect.

SMILES	KB-3-1 cytotox	SW480 rereplic	MCF10A rereplic	ELG1 DNA repair	KB-V1 cytotox
O=c1[nH]c(NNC(=S)NCc2ccccc2)nc2c1C1(CCCCC1)Cc1ccccc1-2	i	-39%	12µM*	-3%	i
CCOc1ccc(-c2nnn(CC#N)n2)cc1OC	?	?	10µM*	?	i
O=C(Nc1nc2ccccc2s1)c1c(F)cccc1Cl	?	-53%	16%	?	i
O=S1(=O)c2ccc(Br)cc2N2CCC[C@@H]2CN1Cc1ccccc1	?	2.9µM*	?	?	i
Cc1nc(N2CCC(C)CC2)c2c(C)c(C(=O)Nc3cccc(C(F)(F)F)c3)sc2n1	i	?	21µM*	-16%	i
CCc1nc(N)nc(N)c1-c1ccc(Cl)c([N+](=O)[O-])c1	0.65µM*	-4%	15%	.	i
CCOC(=O)[C@]12CCCC=C1N(Cc1ccc3c(c1)OCO3)C(=O)[C@H](CC(=O)NCc1ccc(OC)c(OC)c1)C2	i	.	.	.	i
Cc1c(C(=O)NCc2ccc(Cl)c(Cl)c2)sc(=O)n1Cc1ccc(S(=O)(=O)N(C)C)cc1	8.2µM*	.	.	.	?
Cc1ccc(NC(=O)C2SC(=Nc3ccccc3)C(C(=O)Nc3ccc(Cl)cc3)=C2N)cc1 (centres undefined)	i	-8%	21µM*	?	i
Cc1cc(C)c(S(=O)(=O)N(C)CC(=O)N2CCCC2)c(C)c1	i	.	.	.	i
O=C(/C=C/c1ccccc1[N+](=O)[O-])Nc1cc(S(=O)(=O)N2CCOCC2)ccc1N1CCOCC1	?	-1%	?	.	i
O=C(CSc1nnc(-c2ccccc2)c(-c2ccccc2)n1)NC1CCCCC1	i	.	.	.	i
CCCCn1c(=NC(=O)c2ccc3c(c2)OCO3)c(C#N)cc2c(=O)n3cccc(C)c3nc21	?	?	?	-2%	?
CCc1ccc(OCCCC(=O)NCc2ccco2)cc1	i	-119%	10%	5%	i
COc1cc(/C=C2\C=Cc3ccccc32)ccc1N(C)C	i	.	.	.	i
CCN(C(=O)c1oc2ccc(S(=O)(=O)N3CCCCCC3)cc2c1C)c1ccccc1	26µM*	.	.	.	i
CCOc1ccc2nc(-c3ccccc3)[nH]c2c1	?	18µM*	5.2µM*	?	i
N#C/C(=C\Nc1ccc2c(c1)OCCO2)c1nc2ccccc2[nH]1	?	?	?	?	15µM*
CCc1ccccc1NC(=O)CN1C(=O)C2CCCN2c2ncc(Cl)cc21 (centres undefined)	i	10%	?	-7%	15µM*
O=S1(=O)N[C@H](Cc2ccccc2)COc2cccc(N3CCSCC3)c21	i	.	.	.	i
O=C(CSc1ncc(-c2ccc(Cl)cc2)[nH]1)Nc1ccccc1F	i	.	.	.	i
Cc1cc(C(=O)N/N=C/c2ccc([N+](=O)[O-])s2)c2ccccc2n1	?	25%	?	21µM*	i
Cn1c(=O)c2c(nc(NCCCO)n2C/C=C/c2ccccc2)n(C)c1=O	i	15%	27%	12µM*	?
Cc1ccc(-c2cc(-c3ccccc3)c(C#N)c(N)n2)o1	i	18µM*	18µM*	?	i
Cc1cc(C(=O)CCl)c(C)n1CCc1ccc(F)cc1	?	8%	?	0%	?
SMILES	KB-3-1 cytotox	SW480 rereplic	MCF10A rereplic	ELG1 DNA repair	KB-V1 cytotox
N#CCCn1cc(C=C(C#N)C#N)c(-c2ccc(-c3ccccc3)cc2)n1	?	?	?	-19%	21µM*
CCCCCCSc1ccc(-c2nc3ccccn3c2NCCCC)cc1	i	0%	?	9%	?
Cn1ncc([N+](=O)[O-])c1C(=O)Nc1ccccc1C#N	i	.	.	.	?
COc1ccc2nc(C)cc(Sc3nc4ccccc4s3)c2c1	?	?	16µM*	5.2µM*	18µM*
COc1ccc(N2CCN(Cc3nc4ccsc4c(=O)[nH]3)CC2)cc1	i	2%	-8%	3%	i
CCN(CC)CCN=c1c(C)nc(C#N)c(N)n1O	i	.	.	.	i
NC(=O)c1ccc(Cn2c(C(=O)c3cc(Cl)c(N)c(Cl)c3)c3ccccc3[n+]2[O-])cc1	?	?	12µM*	0%	i
COC(=O)c1c(NC(=O)/C=C/C(=O)O)sc(C)c1-c1ccc(C)cc1	?	?	?	-11%	?
CCc1cccc(C)c1NC(=O)CN(C)Cc1ccccc1F	?	0%	17%	-7%	21µM*
Nc1ncnc(Sc2ccccc2)c1[N+](=O)[O-]	i	-8%	-2%	?	i
COC(=O)[C@@]12C[C@@H](CC(=O)NCc3ccccc3)C(=O)N(Cc3ccc4c(c3)OCO4)C1=CCC(C)(C)C2	?	.	.	.	21µM*
O=C(CSc1nccn1Cc1ccc(F)cc1)Nc1ccc(F)cc1F	i	0%	2%	23µM*	i
CC(O)CNc1nc2ccccc2n1-c1ncnc2sc3c(c12)CCC3 (centres undefined)	?	0%	20%	?	13µM*
O=[N+]([O-])C(/C=C(/Cl)[N+](=O)[O-])=C(N1CCCCC1)N1CCCCC1	i	15µM*	6%	15%	i
CCOC(=O)CSc1nc2sc(C(=O)O)c(C)c2c(=O)[nH]1	i	-13%	0%	8%	i
CCCn1nc(NC(=O)c2ccccn2)c2cc3cc(C)ccc3nc21	?	7.3µM*	?	?	i
COc1ccc(C(CC(=O)Nc2ccc(C)c(C)c2)N2Cc3ccccc3C2=O)cc1OC (centres undefined)	i	.	.	.	?
Cc1ccc(-c2c(C#N)c(N)nc3c2CCCCC3)cc1	i	2%	1%	-1%	i
Cc1cccc(CSC(=N)N)c1	i	0%	6%	?	i
CC(OC(=O)Cc1c[nH]c2ccccc12)C(=O)Nc1ccc(S(N)(=O)=O)cc1 (centres undefined)	i	-2%	0%	-21%	i
Cc1csc(NC(=O)c2cccc(S(=O)(=O)N3CCCCC3)c2)n1	i	-3%	7%	?	i
